Assay [1] in a line: HepG2 liver cancer cell viability effects, profiling panel, resazurin fluorescence, 24 h, PK04 Diversity Set (AID 1172). Particulars: higher = more signal. (Resazurin is reduced to fluorescent resorufin, in cell work by metabolically active cells.)
Assay [2] can be described thus: basal S. cerevisiae growth modulation, no modifier, primary screen, OD600, strain BY4716, 24 h, basal condition (AID 1173). As to conditions: OD600, 24 h, higher = more signal, called active from +8 up or from −8 down.
The nature of assay [3]: MM1S myeloma cell viability, profiling panel, resazurin fluorescence, basal, 24 h, PK04 Diversity Set (AID 1174).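 Note: MM1S multiple myeloma cell line.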 Particulars: higher = more signal, called active from +8 up or from −8 down.
Assay [4] concerns the target Dihydroorotate dehydrogenase (quinone), mitochondrial (Plasmodium falciparum (isolate 3D7)) (UniProt Q08210). Kind of assay: PfDHODH enzyme inhibitors, primary screen, biochemical, C-terminal His tag, absorbance 600 nm (AID 1175).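 Note: recombinant parasite enzyme with a five histidine tag at its C terminus.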 Particulars: DCIP absorbance 600 nm, higher = more signal, called active from +8 up or from −8 down.
The nature of assay [5]: P. aeruginosa biofilm formation inhibitors, primary screen, strain PAO1, LB-PBS medium, absorbance 600 nm (AID 1176). Particulars: P. aeruginosa PAO1 growth/biofilm, A600, 12 h; higher = more signal.
Assay [6] in a line: S. cerevisiae RM11-1a growth modifiers, primary screen, strain RM11-1a, OD600, basal, 24 h (AID 1177).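 Note: cultures grown under basal conditions with no added stressor.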 Particulars: OD600, 24 h, higher = more signal, called active from +8 up or from −8 down.
Assay [7] is described as follows: E. coli acrAB mutant growth effects, primary screen, E. coli filamentation inducers, strain DRC39, OD650, 24 h (AID 1178).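 Note: growth measured as culture turbidity by optical density at 650 nm.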 Particulars: higher = more signal, called active from +8 up or from −8 down.
The nature of assay [8]: E. coli acrAB mutant growth effects, primary screen, E. coli filamentation inducers, strain DRC39, OD650, 48 h (AID 1179).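 Note: screen aims at cell division blockers that make cells filament.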 As to conditions: E. coli DRC39 delta-acrAB growth, higher = more signal, called active from +8 up or from −8 down.
Assay [9] in a line: RPMI8226 myeloma cell viability, profiling panel, resazurin fluorescence, basal, 24 h, PK04 Diversity Set (AID 1180).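 Note: RPMI8826 multiple myeloma cell line at 5000 cells per well.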 As to conditions: higher = more signal.
Assay [10] deals with E3 ubiquitin-protein ligase XIAP (Homo sapiens) (UniProt P98170). Kind of assay: XIAP binders, primary screen, biophysical, small-molecule microarray, fluorescence 635 nm (AID 1181).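 Note: score merges 667 nm emission and signal to noise over triplicate slides.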 Particulars: small-molecule microarray binding, higher = more signal.
Sequence of E3 ubiquitin-protein ligase XIAP (Homo sapiens) (P98170 whole entry, looked up): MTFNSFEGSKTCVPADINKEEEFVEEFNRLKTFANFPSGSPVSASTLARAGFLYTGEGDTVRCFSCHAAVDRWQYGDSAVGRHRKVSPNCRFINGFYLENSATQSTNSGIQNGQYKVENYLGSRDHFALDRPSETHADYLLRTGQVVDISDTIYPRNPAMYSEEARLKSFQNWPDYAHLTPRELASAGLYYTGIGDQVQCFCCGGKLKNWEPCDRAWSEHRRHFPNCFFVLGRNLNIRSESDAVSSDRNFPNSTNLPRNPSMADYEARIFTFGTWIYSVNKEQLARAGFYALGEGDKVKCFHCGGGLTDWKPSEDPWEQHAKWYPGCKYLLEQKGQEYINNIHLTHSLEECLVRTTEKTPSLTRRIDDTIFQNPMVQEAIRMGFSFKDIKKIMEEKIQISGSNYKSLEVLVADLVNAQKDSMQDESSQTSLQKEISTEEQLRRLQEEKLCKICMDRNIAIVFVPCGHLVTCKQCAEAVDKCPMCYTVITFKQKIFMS
The test system of assay [11] is XIP peptide (Xip251-270) binding. Kind of assay: small-molecule binders of XIP peptide, primary screen, biochemical, small-molecule microarray, fluorescence 635/667 nm, 0.1 µg/mL protein (AID 1182). Particulars: fluorescent protein binding, 635 nm, higher = more signal, called active from +8 up or from −8 down.
In the next assay the test system is XIP peptide (Xip251-270). Kind of assay: small-molecule binders of XIP peptide, primary screen, biochemical, small-molecule microarray, fluorescence 635/667 nm, 0.5 µg/mL protein (AID 1183). Particulars: small-molecule microarray binding, fluorescence 635 nm; higher = more signal.
A short description of assay [12]: Plasmodium falciparum growth inhibition, primary screen, strain 3D7, DAPI fluorescence, 100 nL (AID 1184).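 Note: parasites grown inside human red blood cells in medium with human serum.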 Particulars: P. falciparum 3D7 growth, 3 d, higher = more signal.
The target of assay [13] is Homeobox protein Hox-A13 (Mus musculus) (UniProt Q62424). The assay is described as follows: inhibitors of HoxA13-DNA binding, primary screen, biochemical, fluorescence polarization, labeled oligonucleotide (AID 1185). As to conditions: 15 min, higher = more signal, called active from +8 up or from −8 down. On the technique in general: In fluorescence polarisation assays a small probe gives low polarisation when free and higher when bound to something large.
Sequence of Homeobox protein Hox-A13 (Mus musculus) (Q62424 whole entry, looked up): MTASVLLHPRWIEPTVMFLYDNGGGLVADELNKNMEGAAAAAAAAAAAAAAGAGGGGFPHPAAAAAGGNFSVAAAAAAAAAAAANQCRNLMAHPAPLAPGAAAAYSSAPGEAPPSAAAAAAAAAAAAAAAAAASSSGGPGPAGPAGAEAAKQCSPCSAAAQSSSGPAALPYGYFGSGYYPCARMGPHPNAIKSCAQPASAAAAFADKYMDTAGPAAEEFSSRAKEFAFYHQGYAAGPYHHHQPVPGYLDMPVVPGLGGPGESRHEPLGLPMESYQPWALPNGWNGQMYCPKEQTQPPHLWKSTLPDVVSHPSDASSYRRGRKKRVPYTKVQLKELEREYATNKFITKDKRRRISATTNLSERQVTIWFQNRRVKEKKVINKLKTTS

The nature of assay [14]: inhibitors of hydroxyurea-induced Chk1 phosphorylation, primary screen, imaging, HeLa, phospho-Chk1 antibody, percent positive cells (AID 1186). Particulars: hydroxyurea-induced phospho-Chk1 immunofluorescence imaging, higher = more signal.
A short description of assay [15]: inhibitors of hydroxyurea-induced Chk1 phosphorylation, primary screen, imaging, HeLa, phospho-Chk1 nuclear intensity (AID 1187). As to conditions: hydroxyurea-induced phospho-Chk1 immunofluorescence imaging, higher = more signal.

The values that follow come from PubChem BioAssay.

Calls of active or inactive are those of the source. Unless noted, the rule behind the calls is not given here.

Sequence of Dihydroorotate dehydrogenase (quinone), mitochondrial (Plasmodium falciparum (isolate 3D7)) (Q08210 whole entry, looked up): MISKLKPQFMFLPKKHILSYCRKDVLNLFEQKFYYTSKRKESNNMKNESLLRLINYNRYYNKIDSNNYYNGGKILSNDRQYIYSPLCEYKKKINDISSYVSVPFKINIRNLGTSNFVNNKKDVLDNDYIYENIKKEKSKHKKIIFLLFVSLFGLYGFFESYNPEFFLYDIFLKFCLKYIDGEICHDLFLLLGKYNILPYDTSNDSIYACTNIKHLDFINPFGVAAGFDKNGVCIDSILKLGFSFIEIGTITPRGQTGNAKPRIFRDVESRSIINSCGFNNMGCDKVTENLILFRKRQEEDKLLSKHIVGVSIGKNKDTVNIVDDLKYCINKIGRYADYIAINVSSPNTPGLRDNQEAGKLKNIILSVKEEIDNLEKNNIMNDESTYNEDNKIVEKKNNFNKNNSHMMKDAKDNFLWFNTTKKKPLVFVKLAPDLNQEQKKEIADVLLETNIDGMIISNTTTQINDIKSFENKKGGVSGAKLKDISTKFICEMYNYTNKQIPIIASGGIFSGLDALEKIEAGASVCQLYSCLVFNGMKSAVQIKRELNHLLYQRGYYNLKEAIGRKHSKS

Regarding `O=C(N1CCOCC1)[C@@]1(CCS(=O)(=O)c2ccccc2)COC(c2ccc(OCCCO)cc2)=N1`, the z-score in assay [1] was 0.0754; in [2] it was 0.0036 (inactive); in assay [3], -0.262 (inactive); in assay [5], 0.193 (inactive); in assay [6], 0.0216 (inactive); in assay [7], -0.0668 (inactive). Further, the z-score in [8] was 0.589 (inactive); in [9] it was -0.387; in [12], -1.34; in [13], -5.88 (inactive); in assay [14], 0.145 (inactive); in assay [15], 0.273 (inactive). Moreover, the composite z-score is 0.0576 (inactive) in [4], -0.02 in assay [10], 0.429 (inactive) in assay [11] and 0.599 in the assay with XIP peptide (Xip251-270).

As for `CC(C)c1ccc(NN2C(C(O)c3ccccn3)C=CC3C(=O)N(c4ccccc4)C(=O)C32)cc1` (centres undefined), the z-score in assay [1] is -0.981; in [2], -0.147 (inactive); in [3] it was -1.17 (inactive); in [5] it was 0.0895 (inactive); in assay [6], 1.92 (inactive); in [7], 0.235 (inactive). Moreover, the z-score in assay [8] was 0.0644 (inactive); in assay [9], -0.698; in [12], -0.723; in assay [13], -4.86 (inactive); in assay [14], 0.236 (inactive); in [15], 0.375 (inactive). Also, the composite z-score in assay [4] is 1.87 (inactive); in [10], -0.0559; in assay [11], 1.17 (inactive); in the assay with XIP peptide (Xip251-270), 0.69.

`O=C1C[C@@](C(=O)O)(c2ccc([N+](=O)[O-])cc2)[C@@H](c2ccc(CO)cc2)N1CC12CC3CC(CC(C3)C1)C2`: the z-score in [1] is -0.246; in [2], -0.418 (inactive); in assay [3] it was -0.646 (inactive); in [5], 0.692 (inactive); in assay [6], 1.08 (inactive); in assay [7] it was 0.667 (inactive). Besides, the z-score was 0.507 (inactive) in [8]; -0.474 in [9]; -0.626 in assay [12]; -3.96 (inactive) in assay [13]; -0.226 (inactive) in [14]; -0.715 (inactive) in [15]. Also, the composite z-score was -3.13 (inactive) in assay [4], -0.234 in assay [10], 0.312 (inactive) in assay [11] and 0.748 in the assay on XIP peptide (Xip251-270).

Take `COc1ccc(C(=O)Nc2ccc(CN3C(=O)[C@@]4(O[C@@H](CC(=O)N5Cc6ccccc6C[C@H]5CO)[C@H]([Si](C)(C)c5ccc(OC)cc5)[C@H]4C)c4ccccc43)cc2)cc1`: the z-score was 0.473 in assay [1]; -0.273 (inactive) in [2]; -1.66 (inactive) in [3]; 0.896 (inactive) in assay [5]; 1.23 (inactive) in assay [6]; 0.704 (inactive) in assay [7]. Also, the z-score in [8] is 0.241 (inactive); in assay [9], -1.04; in assay [12] it was -1.23; in [13] it was -2.48 (inactive); in assay [14], 0.175 (inactive); in [15], 0.514 (inactive). Further, the composite z-score in [4] is -3.48 (inactive); in assay [10] it was -0.127; in [11], 1.38 (inactive); with XIP peptide (Xip251-270) it was 0.701.

Regarding `CN(C)C(=O)[C@@]1(CCC(=O)OC(C)(C)C)N=C(c2ccc(OCCCO)cc2)O[C@H]1c1ccccc1N=[N+]=[N-]`, the z-score in assay [1] was 0.506; in [2], 0.314 (inactive); in assay [3], -1.36 (inactive); in assay [5] it was 1.35 (inactive); in [6], 1.98 (inactive); in [7], 0.306 (inactive). The z-score is -0.264 (inactive) in [8]; -0.839 in assay [9]; -2.36 in [12]; -5.33 (inactive) in assay [13]; -0.146 (inactive) in assay [14]; -0.222 (inactive) in [15]. The composite z-score in assay [4] was 0.645 (inactive); in assay [10], 0.0428; in assay [11] it was 1.55 (inactive); with XIP peptide (Xip251-270) it was 0.825.

For `COC(=O)[C@@]1(Cc2ccc(OC)cc2)[C@H]2c3cc(C(=O)N(C)C)n(Cc4cc(F)c(F)c(F)c4)c3C[C@H]2CN1C(=O)c1ccccc1`, the z-score in assay [1] is -1.07; in assay [2], 1.83 (inactive); in [3], -2.61 (inactive); in assay [5] it was 4.06 (inactive); in [6] it was 0.726 (inactive); in [7] it was -0.337 (inactive). In addition, the z-score in [8] was -0.622 (inactive); in assay [9], -2.32; in assay [12], -1.81; in assay [13], -1.93 (inactive); in [14], 0.102 (inactive); in assay [15] it was -0.186 (inactive). Further, the composite z-score in [4] is -2.65 (inactive); in assay [10], 0.0957; in [11], 0.0306 (inactive); in the assay with XIP peptide (Xip251-270) it was 0.577.

For `O=C1N(CCS(=O)(=O)c2ccccc2)Cc2ccccc2C[C@@]12COC(c1ccc(OCCCO)cc1)=N2`, the z-score is 0.0549 in assay [1]; 1.58 (inactive) in assay [2]; -5.12 (inactive) in [3]; 0.0379 (inactive) in assay [5]; 2.14 (inactive) in assay [6]; 0.862 (inactive) in [7]. Also, the z-score in assay [8] is -0.691 (inactive); in [9] it was -3.43; in assay [12] it was -2.05; in assay [13], -4.6 (inactive); in assay [14], -1.03 (inactive); in [15] it was -1.29 (inactive). Also, the composite z-score in assay [4] is -0.211 (inactive); in assay [10] it was 0.167; in assay [11], 0.913 (inactive); with XIP peptide (Xip251-270), 0.82.

Regarding `COCCOC(=O)N1C(=O)[C@@]2(c3cc(C#CCCO)ccc31)[C@H](c1ccc(OCCO)cc1)N1[C@H](c3ccccc3)[C@H](c3ccccc3)OC(=O)[C@H]1[C@@H]2C(=O)N1CCc2cc(OC)c(OC)cc2C1`, the z-score is -0.398 in assay [1]; 1.28 (inactive) in assay [2]; -1.24 (inactive) in assay [3]; 1.64 (inactive) in assay [5]; 3.35 (inactive) in assay [6]; 0.154 (inactive) in assay [7]. Besides, the z-score in [8] is 0.554 (inactive); in assay [9], 0.908; in assay [12], -1.87; in assay [13], 2.71 (inactive); in assay [14], -0.209 (inactive); in [15] it was 0.0256 (inactive). The composite z-score is -1.02 (inactive) in assay [4], -0.102 in assay [10], 0.311 (inactive) in assay [11] and 0.736 in the assay on XIP peptide (Xip251-270).

Take `CC(C)(C)OC(=O)CC[C@@]1(C(=O)N2CCCCC2)N=C(c2ccc(OCCCO)cc2)O[C@@H]1c1ccccc1N=[N+]=[N-]`: the z-score in [1] was -0.254; in assay [2] it was 0.601 (inactive); in assay [3] it was -1.73 (inactive); in assay [5], -0.279 (inactive); in assay [6], 0.879 (inactive); in assay [7] it was 0.264 (inactive). Moreover, the z-score was 1.36 (inactive) in assay [8]; -0.408 in assay [9]; -2.08 in assay [12]; -3.63 (inactive) in [13]; -0.184 (inactive) in assay [14]; -0.414 (inactive) in assay [15]. Besides, the composite z-score in assay [4] is 0.27 (inactive); in [10] it was -0.0474; in assay [11], 0.416 (inactive); in the assay on XIP peptide (Xip251-270), 0.83.
